Some test systems named below: T-47D breast; BT-549 breast; MDA-MB-435 melanoma; SW-620 colon; MCF7 breast; HCT-116 colon; KM12 colon; HCC-2998 colon.
Test in all cases: NCI-60 one-dose screen, 48 h (100 = growth as untreated, 0 = no growth, -100 = all killed)
Conditions in all cases: 10 µM unless noted

The panel holds about 83,000 compounds, 20% with a hit somewhere; the sample as a whole holds those more often.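 In brief: 96-well plates, 48 h treatment, single concentration, percent growth endpoint.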 A number with no mark means an inactive call. Active and inactive are the calls of the source. The calls were made as follows: active = growth percent below 10; inactive = the rest. *1 amine or outer side, *2 acyl side, *3 side chain or, on linkers, in order; H or OH if unused. Where a SMILES comes first, the peptide text is derived from it. [ ]: non-standard residue; d: D form. The star is where a group is joined. X5 = CCC(=O)CC1CC(C)CC(C(=O)[*:2])N1[*:1]; X4 = CCCCCCCCC(C)C(=O)*; Aib = CC(C)(N)C(=O)O; X6 = CC(CN(C)CCO)N*

For `CN1CSC(=S)N(Cc2ccccc2)C1`, the growth in the experiment with T-47D breast is 43.1%; in the experiment with BT-549 breast, 80.3%; in the experiment with MDA-MB-435 melanoma, 77.9%; in the experiment on SW-620 colon, 35.4%; with MCF7 breast, 33.5%; in the experiment with HCT-116 colon it was 25.9%. For the same molecule, the growth in the experiment on KM12 colon is 40.8%.
`Oc1ccc(Nc2ccc3ccccc3c2)cc1`: the growth in the experiment on T-47D breast is 52.6%; in the experiment on BT-549 breast it was 74.3%; in the experiment with MDA-MB-435 melanoma it was 51.3%; with SW-620 colon, 66.2%; with MCF7 breast it was 64.7%; in the experiment on HCT-116 colon it was 70.8%. Further, the growth in the experiment on KM12 colon is 35.6%.
`O=C1/C(=C/c2ccccn2)CCc2ccccc21`: the growth is 84.9% in the experiment on T-47D breast; 106% in the experiment with BT-549 breast; 88.5% in the experiment on MDA-MB-435 melanoma; 85.5% in the experiment on SW-620 colon; 59.4% with MCF7 breast; 90.4% in the experiment with HCT-116 colon. In the experiment with KM12 colon, the growth is 86.9%.
As to `CCCCCC[C@@H](O)C/C=C\CCCCCCCC(=O)OCCOC`, the growth is 94.3% in the experiment with T-47D breast; 99% in the experiment on BT-549 breast; 110% in the experiment with MDA-MB-435 melanoma; 102% with SW-620 colon; 100% with MCF7 breast; 89.2% in the experiment with HCT-116 colon. Moreover, the growth in the experiment on KM12 colon is 102%.
As to `NNc1ccc(Cl)cc1Cl`, the growth in the experiment on T-47D breast is 52%; with BT-549 breast, 88.7%; with MDA-MB-435 melanoma, 96.6%; in the experiment on SW-620 colon, 53.7%; in the experiment with HCT-116 colon it was 87.1%; in the experiment with HCC-2998 colon, 93.9%. Further, the growth in the experiment with KM12 colon is 51.3%.
For `S=C(S)OCN1CCOCC1`, the growth in the experiment with T-47D breast was 88.1%; in the experiment with BT-549 breast, 100%; in the experiment on MDA-MB-435 melanoma, 88.4%; in the experiment with SW-620 colon it was 74.8%; in the experiment with HCT-116 colon, 98.8%; with HCC-2998 colon, 97.4%.
On to `O=C1/C(=C\c2ccc([N+](=O)[O-])cc2)CS(=O)(=O)C/C1=C/c1ccc([N+](=O)[O-])cc1`, for which the growth with T-47D breast was -56% (active); in the experiment with BT-549 breast it was -82.2% (active); in the experiment on MDA-MB-435 melanoma, -75% (active); in the experiment with SW-620 colon it was -71.6% (active); with MCF7 breast, -58.5% (active); with HCT-116 colon, -100% (active). For the same molecule, the growth in the experiment with KM12 colon is -89.4% (active).
For the molecule `CCCCCCCCC(C)C(=O)N1CCCC1C(=O)N1C(CC(=O)CC)CC(C)CC1C(=O)NC(C)C(=O)NC(C)(C)C(=O)NC(C)(C)C(=O)NC(C(=O)NC(C)C(=O)NC(C)(C)C(=O)NC(C)(C)C(=O)NC(C)CN(C)CCO)C(C)CC` (stereo not given) (X4-P[X5]A[Aib][Aib]IA[Aib][Aib]-X6; configuration not given here), the growth in the experiment on T-47D breast is -16.5% (active); in the experiment with BT-549 breast it was -80.3% (active); in the experiment on MDA-MB-435 melanoma it was -18.8% (active); in the experiment with SW-620 colon, -81.4% (active); in the experiment on MCF7 breast it was -80.7% (active); in the experiment on HCT-116 colon, -88.8% (active). Moreover, the growth with KM12 colon was -75.8% (active).
In the case of `Cc1cc(C(=C2C=CC(=Nc3ccccc3)C=C2)c2ccc(Nc3ccccc3)cc2)ccc1N`, the growth was -50.1% (active) in the experiment on T-47D breast; -88.9% (active) in the experiment with BT-549 breast; -68% (active) in the experiment on MDA-MB-435 melanoma; -70.4% (active) in the experiment with SW-620 colon; -44.3% (active) in the experiment with MCF7 breast; 0.559% (active) with HCT-116 colon. Also, the growth in the experiment on KM12 colon is -89.2% (active).
For the molecule `CCN(CC)CCNC(Cc1ccccc1)c1ccc(OCc2ccccc2)cc1` (stereo not given), the growth was 68.5% with T-47D breast; 76.8% in the experiment with BT-549 breast; 26.7% in the experiment on MDA-MB-435 melanoma; 77.2% with SW-620 colon; 49.9% with HCT-116 colon; 45.4% with HCC-2998 colon. In addition, the growth with KM12 colon was 80.7%.
Consider `CCN(CC)CC(O)c1cc(-c2ccc(Cl)cc2)nc2cc(Cl)ccc12` (stereo not given), for which the growth in the experiment with T-47D breast is 12.9%; with BT-549 breast, 81.6%; in the experiment with MDA-MB-435 melanoma, 13.1%; in the experiment with SW-620 colon, 31.5%; with HCT-116 colon, -0.822% (active); in the experiment with HCC-2998 colon, 26.4%. The growth in the experiment on KM12 colon is -36.6% (active).
In the case of `N#CCc1cccc2ccccc12`, the growth is 105% with T-47D breast; 119% with MDA-MB-435 melanoma; 105% in the experiment with SW-620 colon; 87.4% in the experiment on MCF7 breast; 106% in the experiment with HCT-116 colon; 109% in the experiment with HCC-2998 colon. In addition, the growth in the experiment with KM12 colon is 110%.
As for `Nc1cccc2cccc([N+](=O)[O-])c12`, the growth in the experiment with T-47D breast is 113%; with BT-549 breast, 105%; with MDA-MB-435 melanoma, 108%; in the experiment with SW-620 colon, 106%; with HCT-116 colon, 104%; in the experiment with HCC-2998 colon it was 103%. Also, the growth in the experiment on KM12 colon was 113%.
Consider `O=C(c1ccccc1)C(O)C(Br)(CBr)c1ccccc1` (stereo not given), for which the growth in the experiment with T-47D breast is 98.6%; in the experiment with BT-549 breast, 68.4%; in the experiment on MDA-MB-435 melanoma it was 67.4%; in the experiment with MCF7 breast, 81.5%; with HCT-116 colon it was 57.2%; in the experiment on HCC-2998 colon, 87.1%. For the same molecule, the growth in the experiment on KM12 colon is 80.5%.
As for `CN(C)c1ccc(/C=C/c2sc3ccc4ccccc4c3[n+]2C)cc1`, the growth in the experiment on T-47D breast is -10.9% (active); in the experiment with MDA-MB-435 melanoma, -34.8% (active); in the experiment on SW-620 colon it was -63.9% (active); in the experiment on MCF7 breast, -9.73% (active); in the experiment with HCT-116 colon it was -71.8% (active); in the experiment on HCC-2998 colon, -91.5% (active). Also, the growth in the experiment with KM12 colon is -63% (active).
For `CCCOC(=O)c1nc(N(CC2CCCCC2)C(=O)NC)sc1/N=C/c1ccccc1`, the growth with T-47D breast is 15.2%; with BT-549 breast, 18.9%; in the experiment on MDA-MB-435 melanoma, -46.9% (active); in the experiment on MCF7 breast, 3.21% (active); in the experiment on HCT-116 colon, -25.6% (active); in the experiment with KM12 colon, 7.21% (active).
On to `CCC1C[N+]2=C(c3cc(OC)c(OC)cc3CC2)c2c1cc1n2CCc2cc(OC)c(OC)cc2-1` (stereo not given), for which the growth in the experiment on T-47D breast is 6.69% (active); with BT-549 breast, 26.7%; in the experiment with MDA-MB-435 melanoma it was 5.51% (active); with SW-620 colon, 48.8%; in the experiment on HCT-116 colon, 40.4%; in the experiment with KM12 colon it was 7.73% (active).
As to `CN1CCC(c2ccccc2)(c2ccccc2)C(=O)C1`, the growth is 13.7% in the experiment with T-47D breast; 115% with BT-549 breast; 98.9% in the experiment with MDA-MB-435 melanoma; 27.7% with MCF7 breast; 64.8% with HCT-116 colon; 82.1% in the experiment on HCC-2998 colon. The growth in the experiment on KM12 colon was 92.2%.
With `CCCCCCCCCCCCCCCCCC[S+](C)CC` (stereo not given), the growth in the experiment on T-47D breast was 16.6%; in the experiment with BT-549 breast it was 45.1%; in the experiment with SW-620 colon it was 28.1%; in the experiment with MCF7 breast it was 36.3%; with HCT-116 colon, 27.8%; with HCC-2998 colon it was 50.2%. Moreover, the growth with KM12 colon is -31.7% (active).
With `c1ccc(-c2cccc(-c3ccccn3)n2)nc1`, the growth in the experiment on T-47D breast was 38.1%; in the experiment on MDA-MB-435 melanoma, 33.9%; with SW-620 colon, 29.6%; in the experiment with MCF7 breast, 14.1%; with HCT-116 colon, 6.59% (active); with HCC-2998 colon it was 18.7%. Besides, in the experiment with KM12 colon, the growth is 27.6%.
In the case of `CCCCCCCCCCCCN1C(C)=CS/C1=C\C=C\c1scc(C)[n+]1CCCCCCCCCCCC`, the growth in the experiment on T-47D breast is 13.8%; in the experiment on BT-549 breast, 23.7%; in the experiment on MDA-MB-435 melanoma, 13.6%; in the experiment with SW-620 colon, 30.7%; in the experiment on HCT-116 colon, 17.7%; in the experiment with HCC-2998 colon it was 28.4%. The growth in the experiment on KM12 colon was 14.8%.
With `CCC(C)(O)Cc1ccc(Cl)cc1` (stereo not given), the growth with T-47D breast was 94.9%; in the experiment with BT-549 breast, 98.5%; in the experiment with MDA-MB-435 melanoma, 101%; in the experiment with SW-620 colon, 99.4%; in the experiment with HCT-116 colon it was 97.7%; in the experiment with HCC-2998 colon, 109%. In addition, in the experiment with KM12 colon, the growth was 101%.
For the molecule `O=C1C=CC(=O)N1c1cc(Cl)c(Cl)cc1Cl`, the growth with T-47D breast is 103%; with BT-549 breast, 97.9%; in the experiment on MDA-MB-435 melanoma it was 106%; in the experiment on SW-620 colon it was 110%; in the experiment with HCT-116 colon, 90%; with HCC-2998 colon, 103%. In addition, the growth in the experiment on KM12 colon was 106%.
For the molecule `COc1cc([C@@H]2c3cc4c(cc3[C@H](OC3OC5COC(c6ccccc6)OC5C(O)C3O)[C@H]3COC(=O)[C@H]23)OCO4)cc(OC)c1OC` (stereo not given in full), the growth in the experiment on T-47D breast is 107%; in the experiment with MDA-MB-435 melanoma it was 22.7%; in the experiment on SW-620 colon it was 43.9%; with MCF7 breast, 10.5%; in the experiment with HCT-116 colon it was 12.3%; with HCC-2998 colon it was -5.24% (active). In addition, the growth in the experiment on KM12 colon was 42.9%.
For the molecule `CN1CCC(CN2c3ccccc3Sc3ccccc32)C1` (stereo not given), the growth in the experiment on T-47D breast is 93.6%; in the experiment on BT-549 breast, 89.4%; in the experiment on MDA-MB-435 melanoma it was 88.5%; in the experiment on SW-620 colon, 93.7%; with HCT-116 colon, 77.6%; in the experiment with HCC-2998 colon, 41.4%. The growth with KM12 colon is 97.2%.
On to `COC1=CC(=O)c2c(O)c3c(c(O)c2C1=O)CC(C)(O)OC3` (stereo not given), for which the growth in the experiment with T-47D breast was 0.836% (active); in the experiment on BT-549 breast it was 28.1%; in the experiment with MDA-MB-435 melanoma, -95% (active); in the experiment on SW-620 colon it was 16.6%; in the experiment on HCT-116 colon, -27.6% (active); in the experiment with HCC-2998 colon, -20.5% (active). The growth with KM12 colon was 9.83% (active).
As for `CCCCCCCCCCCC[n+]1ccccc1` (tested in a mixture with another compound), the growth in the experiment with T-47D breast is 14.4%; in the experiment with BT-549 breast, -57.6% (active); in the experiment with MDA-MB-435 melanoma, -74% (active); in the experiment with SW-620 colon, 0.841% (active); in the experiment on HCT-116 colon, -9.07% (active); with KM12 colon, -95.7% (active).
